Experimental data: PubChem BioAssay (EPA / NIEHS)
Inconclusive results are not listed. Active and inactive are the calls of the source. Rule for the calls, unless noted: active = hit-call score of the fitted dose curve at least 0.9, where 1 is the maximum; inconclusive = response in the unintended direction; inactive = score below 0.9.

Assays:
[1] = TOX21_p53_BLA_p2_viability: Viability Assessment in the Tox21 HCT-116 p53 Agonism Beta-lactamase Assay, Phase 2 (AID 2283591);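 note: actives lower the ATP signal meaning cytotoxicity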
Summary of the method: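 Cytotoxicity readout: CellTiter-Glo ATP luminescence, 30 min at room temperature, after the beta-lactamase read. Cells were HCT116 exposed 16 h at 37C to compounds pin-transferred at 217-fold dilution from DMSO stocks.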

[2] = biological target: Cellular tumor antigen p53 (Homo sapiens) (UniProt P04637); test: TOX21_p53_BLA_p2_ratio: Tox21 HCT-116 p53 Agonism Beta-lactamase Assay, Ratio, Phase 2 (AID 2283592)
Summary of the method: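 HCT-116 cells with p53-responsive beta-lactamase reporter, 4000 cells/well, preincubated 5 h, then compound in DMSO (217-fold dilution) for 16 h at 37C. CCF4-AM substrate 2 h at room temperature; 460/530 nm emission ratio fitted upward versus DMSO.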

[3] = TOX21_p53_BLA_p3_viability: Viability Assessment in the Tox21 HCT-116 p53 Agonism Beta-lactamase Assay, Phase 3 (AID 2283593);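 note: cells exposed to compound for 16 h before reading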
Summary of the method: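 Cellular ATP was quantified by CellTiter-Glo luminescence, read after 30 min at room temperature. Beforehand, HCT116 cells (4000/well) received compound 5 h post-seeding, 217-fold diluted from DMSO, then incubated 16 h at 37C.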

[4] = biological target: Cellular tumor antigen p53 (Homo sapiens) (UniProt P04637); test: TOX21_p53_BLA_p3_ratio: Tox21 HCT-116 p53 Agonism Beta-lactamase Assay, Ratio, Phase 3 (AID 2283596)
Summary of the method: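 HCT116 p53-bla cells (4000/well) given compound in DMSO (217-fold dilution) after 5 h, incubated 16 h at 37C. CCF4-AM substrate 2 h at room temperature; 460/530 nm emission ratio, gain fitted against DMSO.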

[5] = TOX21_p53_BLA_p4_viability: Viability Assessment in the Tox21 HCT-116 p53 Agonism Beta-lactamase Assay, Phase 4 (AID 2283597);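 note: hits lower the luminescence signal meaning cytotoxicity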
Summary of the method: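 HCT-116 p53-bla cells, 4000/well, dosed after 5 h attachment and incubated 16 h at 37 °C, 5% CO2. Viability from CellTiter-Glo ATP luminescence after 30 min at room temperature, taken after the beta-lactamase read; loss of signal indicates cytotoxicity.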

[6] = biological target: Cellular tumor antigen p53 (Homo sapiens) (UniProt P04637); test: TOX21_p53_BLA_p5_ratio: Tox21 HCT-116 p53 Agonism Beta-lactamase Assay, Ratio, Phase 5 (AID 2283599)
Summary of the method: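 Beta-lactamase reporter ratio (blue 460 nm over green 530 nm, 405 nm excitation) after 2 h CCF4-AM loading, in HCT-116 cells exposed 16 h at 37 C to compounds pinned at 217-fold dilution. Increases relative to DMSO baseline scored.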

[7] = biological target: Cellular tumor antigen p53 (Homo sapiens) (UniProt P04637); test: TOX21_p53_BLA_p4_ratio: Tox21 HCT-116 p53 Agonism Beta-lactamase Assay, Ratio, Phase 4 (AID 2283601)
Summary of the method: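 Signal is the blue/green (460nm/530nm) ratio of cleaved versus uncleaved CCF4-AM substrate, read after 2 h substrate loading. Cells were HCT116 carrying the p53-responsive beta-lactamase reporter, dosed 16 h at 37C, 5% CO2; CellTiter-Glo measured in parallel.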

[8] = TOX21_p53_BLA_p5_viability: Viability Assessment in the Tox21 HCT-116 p53 Agonism Beta-lactamase Assay, Phase 5 (AID 2283600)
Summary of the method: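 HCT-116 p53 beta-lactamase reporter cells, 4000/well, were exposed to compound (pin transfer, 217-fold dilution) for 16 hours at 37C. Cellular ATP was read by CellTiter-Glo luminescence after 30 min at room temperature.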

[9] = ACEA_ER_AUC_viability: ACEA Biosciences xCELLigence Real-Time Cell Analysis on Estrogen Receptor Agonism for Viability (AID 2283782);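 note: continuous compound exposure with impedance area under curve over 80 h; hit means loss of impedance signal meaning reduced cell growth or viability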
Summary of the method: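 T-47D; phenol red-free RPMI1640 + 10% CS-FBS; 8 conc., 1:4 serial, max 100 uM final, ≤0.5% DMSO; n = 2; continuous exposure; impedance monitored to 80 h post-dose; AUC vs DMSO.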

[10] = biological target: Thyroid hormone receptor alpha (Rattus norvegicus) + Thyroid hormone receptor beta (Rattus norvegicus) (UniProt P18113+P63059); test: TOX21_TR_LUC_GH3_Agonist_Followup: Tox21 GH3 Thyroid Hormone Receptor Agonism Luciferase Follow-Up Assay (AID 2283939)
Summary of the method: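 Rat GH3 cells (1,500/well) in serum-free assay medium, treated with 15-point series, 92 uM to 5 nM final, for 24 h at 37C. Luciferase via ONE-Glo luminescence; gain of signal fitted against DMSO, T3 positive control.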

THRA (gene 7067) = THRA (gene 7067) (UniProt P10827); test: TOX21_TRA_COA_Agonist_Followup_ratio: Tox21 Thyroid Hormone Receptor alpha Agonism through Coactivator Recruitment Follow-Up Assay, Ratio (AID 2283948; active = hit-call score of the fitted dose curve at least 0.9, where 1 is the maximum; inactive = score below 0.9)
Summary of the method: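 Cell-free TR-FRET: GST-tagged TRα LBD (2.5 nM) with 0.10% BSA and compound, then fluorescein-SRC-2 peptide (200 nM) and Tb-anti-GST antibody (2 nM). Readout 520:495 nm ratio (ex 340 nm), normalized to DMSO (0%) and T3 (100%).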

THRB (gene 7068) [11] = biological target: THRB (gene 7068) (UniProt P10828); test: TOX21_TRB_BLA_Agonist_Followup_ratio: Tox21 Thyroid Hormone Receptor beta Agonism Beta-lactamase (BLA) Follow-Up Assay, Ratio (AID 2283954)
Summary of the method: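 Human TRβ LBD–GAL4 DBD fusion in GeneBLAzer UAS-bla HEK293T cells; 11 concentrations in triplicate, 18 h at 37°C/5% CO2, T3 as agonist control. CCF4-AM substrate 2 h at room temperature; 460:530 nm ratio fitted for gain of signal versus DMSO.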

THRB (gene 7068) [12] = biological target: THRB (gene 7068) (UniProt P10828); test: TOX21_TRB_COA_Agonist_Followup_ratio: Tox21 Thyroid Hormone Receptor beta Agonism through Coactivator Recruitment Follow-Up Assay, Ratio (AID 2283963; active = hit-call score of the fitted dose curve at least 0.9, where 1 is the maximum; inactive = score below 0.9)
Summary of the method: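 First, the GST-fused TRβ ligand-binding domain (5.0 nM) was incubated with test compound in 0.10% BSA. Next, fluorescein-tagged SRC-2 peptide (200 nM) and terbium anti-GST antibody (2 nM) were added. Finally, TR-FRET emission ratios were normalized against DMSO and T3 controls.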

[13] = biological target: Retinoic acid receptor RXR-alpha (Homo sapiens) (UniProt P19793); test: TOX21_TR_RXR_BLA_Agonist_Followup_ratio: Tox21 Thyroid Hormone Receptor beta Retinoid X Receptor alpha (RXRa) Agonism Beta-lactamase (BLA) Follow-Up Assay, Ratio (AID 2283968)
Summary of the method: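 RXRa-UAS-bla HEK293T cells (GAL4 beta-lactamase reporter) were treated with compounds at 11 concentrations in triplicate for 16 h at 37C/5% CO2, then loaded with CCF4-AM substrate for 2 h at room temperature; activity is the 460:530 nm ratio versus DMSO baseline.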

[14] = TOX21_TR_RXR_BLA_Agonist_Followup_viability: Viability Assessment in the Tox21 Thyroid Hormone Receptor beta Retinoid X Receptor alpha (RXRa) Agonism Beta-lactamase (BLA) Follow-Up Assay (AID 2283970)
Summary of the method: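 RXRa-UAS-bla HEK293T cells seeded at 2,500/well in phenol red-free DMEM with 2% charcoal-stripped FBS, exposed to compound 16h at 37C/5% CO2 in qHTS. Viability read by CellTiter-Glo ATP luminescence; bidirectional fitting against DMSO baseline, signal loss indicating cytotoxicity.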

[15] = CCTE_Harrill_HTTr_Viability_MCF7: CCTE's 6-hour Cell Viability Assessment for the High-Throughput Transcriptomics (HTTr) Platform, in MCF-7 cells cultured in DMEM + 10% fetal bovine serum, Harrill Lab (AID 2284010; active = hit-call score of the fitted dose curve at least 0.9, where 1 is the maximum; inactive = score below 0.9)
Summary of the method: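 Membrane integrity was scored by high-content imaging of propidium iodide dye exclusion after a 6 h exposure across an eight-point dilution series. Data were fitted bidirectionally relative to DMSO as negative control and baseline.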

[16] = CCTE_Harrill_HTTr_Apoptosis_MCF7: CCTE's 6-hour Apoptosis Assessment for the High-Throughput Transcriptomics (HTTr) Platform, in MCF-7 cells cultured in DMEM + 10% fetal bovine serum, Harrill Lab (AID 2284011; active = hit-call score of the fitted dose curve at least 0.9, where 1 is the maximum; inactive = score below 0.9)
Summary of the method: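 MCF-7 cells in DMEM + 10% FBS exposed 6 h to chemicals over an eight-point dilution series. Caspase-3/7 activation imaged by high-content CellEvent Green staining; fitted bidirectionally versus DMSO.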

[17] = CCTE_Harrill_HTTr_CellCount_MCF7: CCTE's Cell Proliferation Assessment for the High-Throughput Transcriptomics (HTTr) Platform, Harrill Lab (AID 2284012);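 note: intended direction is loss of nuclei count meaning fewer cells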
Summary of the method: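 MCF-7 cells were exposed for 6 h to an eight-point dilution series; Hoechst-labeled nuclei were counted by high content imaging. Curves were fitted bidirectionally against DMSO as negative control and baseline, with signal loss indicating reduced cell count.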

PGR (gene 5241) [18] = biological target: PGR (gene 5241) (UniProt P06401); test: TOX21_PR_BLA_Followup_Agonist_ratio: Tox21 HEK293 Progesterone Receptor (PR) Agonism Beta-lactamase Follow-Up Assay, Ratio (AID 2283933)
Summary of the method: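 PR-UAS-bla HEK293T cells (GAL4-UAS beta-lactamase reporter) in medium with 2% charcoal-stripped FBS received compounds after 6 hr at 37C, then incubated 16 hr. LiveBLAzer FRET substrate added, 2 hr room temperature; cleaved/uncleaved (ch2/ch1) ratio fitted upward versus DMSO.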

PGR (gene 5241) [19] = biological target: PGR (gene 5241) (UniProt P06401); test: TOX21_PR_BLA_Followup_Antagonist_ratio: Tox21 HEK293 Progesterone Receptor (PR) Antagonism Beta-lactamase Follow-Up Assay, Ratio (AID 2283934)
Summary of the method: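 PR-UAS-bla HEK293T cells in medium with 2% charcoal-stripped FBS were treated with compounds plus 1 nM (final) promegestone (R5020) for 16 hr at 37C. LiveBLAzer B/G FRET substrate was then added for 2 h at room temperature; signal is cleaved/uncleaved substrate ratio versus DMSO.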

[20] = TOX21_PR_BLA_Followup_Agonist_viability: Viability Assessment in the Tox21 HEK293 Progesterone Receptor (PR) Agonism Beta-lactamase Follow-Up Assay (AID 2283935);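 note: signal loss means lower viability so actives are cytotoxic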
Summary of the method: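 PR-UAS-bla HEK293T cells in 2% charcoal-stripped FBS medium, compound added after 6 hr plating, 16 hr at 37C/5% CO2. After bla FRET read, CellTiter-Glo added; luminescence read after 30 min at room temperature; signal loss marks cytotoxicity.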

[21] = TOX21_PR_BLA_Followup_Antagonist_viability: Viability Assessment in the Tox21 HEK293 Progesterone Receptor (PR) Antagonism Beta-lactamase Follow-Up Assay (AID 2283936);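 note: hits lower the luminescence signal meaning cytotoxicity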
Summary of the method: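 PR-UAS-bla HEK293T cells (3,000/well, 2% charcoal-stripped FBS) given compound plus R5020 agonist, 16 h at 37C. CellTiter-Glo added after bla read, 30 min at room temperature; luminescence loss indicates cytotoxicity.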

PGR (gene 5241) [22] = biological target: PGR (gene 5241) (UniProt P06401); test: TOX21_PR_LUC_Followup_Antagonist: Tox21 HEK293 Progesterone Receptor (PR) Antagonism Luciferase Follow-Up Assay (AID 2283938);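 note: curve fitted upward as signal gain over DMSO baseline despite antagonist label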
Summary of the method: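 HEK293-PR-A-luc cells, 3,000/well, preincubated 5 h at 37C before compound addition in DMSO; 16 h compound exposure at 37C. ONE-Glo luciferase luminescence read after 30 min at room temperature, fitted relative to DMSO baseline.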

[23] = TOX21_PR_LUC_Followup_Agonist_viability: Viability Assessment in the Tox21 HEK293 Progesterone Receptor (PR) Agonism Luciferase Follow-Up Assay (AID 2283941);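 note: loss of signal means cytotoxicity so actives lower viability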
Summary of the method: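 HEK293-PR-A-luc cells, pre-cultured 5 days in 10% charcoal-stripped FBS, were seeded at 3,000 cells/well, rested 5 h at 37C, then given compound in DMSO for 16 h at 37C. Cellular ATP was read by CellTiter-Glo luminescence; signal loss indicates cytotoxicity.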

Measured: AC50

Cellular tumor antigen p53 (Homo sapiens), sequence (P04637 whole entry, looked up): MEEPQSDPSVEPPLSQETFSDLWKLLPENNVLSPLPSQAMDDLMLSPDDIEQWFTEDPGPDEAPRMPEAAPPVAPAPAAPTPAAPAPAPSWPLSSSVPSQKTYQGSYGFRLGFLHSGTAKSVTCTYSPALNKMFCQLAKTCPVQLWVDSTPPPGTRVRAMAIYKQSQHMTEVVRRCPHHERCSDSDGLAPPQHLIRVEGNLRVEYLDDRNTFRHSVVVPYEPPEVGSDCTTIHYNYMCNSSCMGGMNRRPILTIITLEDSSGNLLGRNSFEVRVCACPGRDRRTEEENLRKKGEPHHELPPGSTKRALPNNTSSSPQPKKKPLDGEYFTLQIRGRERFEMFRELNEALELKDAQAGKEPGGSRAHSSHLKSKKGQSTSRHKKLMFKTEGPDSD
PGR (gene 5241), sequence (P06401 whole entry, looked up, the tested form may be a part): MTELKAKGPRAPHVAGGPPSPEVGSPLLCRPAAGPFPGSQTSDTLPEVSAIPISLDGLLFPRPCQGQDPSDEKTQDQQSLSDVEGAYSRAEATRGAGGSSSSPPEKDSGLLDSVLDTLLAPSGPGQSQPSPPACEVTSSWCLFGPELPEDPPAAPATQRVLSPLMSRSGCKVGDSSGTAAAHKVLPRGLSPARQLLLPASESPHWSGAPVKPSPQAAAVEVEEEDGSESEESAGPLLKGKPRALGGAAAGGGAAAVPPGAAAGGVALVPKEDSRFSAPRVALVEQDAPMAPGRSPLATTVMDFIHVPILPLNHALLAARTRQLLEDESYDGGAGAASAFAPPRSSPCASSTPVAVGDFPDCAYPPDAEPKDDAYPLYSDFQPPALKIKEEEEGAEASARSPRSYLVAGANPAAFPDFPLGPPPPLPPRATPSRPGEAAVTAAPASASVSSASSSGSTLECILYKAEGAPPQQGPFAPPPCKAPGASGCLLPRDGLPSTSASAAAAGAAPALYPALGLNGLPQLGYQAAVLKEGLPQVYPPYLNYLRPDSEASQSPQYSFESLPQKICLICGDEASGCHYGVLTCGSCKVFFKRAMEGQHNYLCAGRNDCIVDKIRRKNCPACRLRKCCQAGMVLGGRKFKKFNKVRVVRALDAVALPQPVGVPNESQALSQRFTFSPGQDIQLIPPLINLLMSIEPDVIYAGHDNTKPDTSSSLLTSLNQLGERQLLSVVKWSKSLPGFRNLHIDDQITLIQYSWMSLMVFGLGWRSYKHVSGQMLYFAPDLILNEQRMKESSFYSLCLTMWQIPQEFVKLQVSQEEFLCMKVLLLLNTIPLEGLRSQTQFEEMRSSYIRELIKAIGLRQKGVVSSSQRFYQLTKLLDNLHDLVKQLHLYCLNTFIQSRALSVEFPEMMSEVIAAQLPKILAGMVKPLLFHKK
THRB (gene 7068), sequence (P10828 whole entry, looked up, the tested form may be a part): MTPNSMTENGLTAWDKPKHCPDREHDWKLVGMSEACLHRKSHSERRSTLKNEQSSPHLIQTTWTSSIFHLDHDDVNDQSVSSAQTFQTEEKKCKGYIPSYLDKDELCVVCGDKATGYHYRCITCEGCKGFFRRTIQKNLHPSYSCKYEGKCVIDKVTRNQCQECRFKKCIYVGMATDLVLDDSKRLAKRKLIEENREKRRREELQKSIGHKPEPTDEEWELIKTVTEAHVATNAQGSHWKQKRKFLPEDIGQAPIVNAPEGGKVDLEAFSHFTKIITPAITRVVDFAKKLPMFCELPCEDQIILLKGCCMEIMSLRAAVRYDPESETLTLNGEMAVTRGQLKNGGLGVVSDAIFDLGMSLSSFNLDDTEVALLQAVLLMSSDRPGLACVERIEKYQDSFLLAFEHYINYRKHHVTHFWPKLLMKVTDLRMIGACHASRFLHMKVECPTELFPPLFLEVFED
Retinoic acid receptor RXR-alpha (Homo sapiens), sequence (P19793 whole entry, looked up, the tested form may be a part): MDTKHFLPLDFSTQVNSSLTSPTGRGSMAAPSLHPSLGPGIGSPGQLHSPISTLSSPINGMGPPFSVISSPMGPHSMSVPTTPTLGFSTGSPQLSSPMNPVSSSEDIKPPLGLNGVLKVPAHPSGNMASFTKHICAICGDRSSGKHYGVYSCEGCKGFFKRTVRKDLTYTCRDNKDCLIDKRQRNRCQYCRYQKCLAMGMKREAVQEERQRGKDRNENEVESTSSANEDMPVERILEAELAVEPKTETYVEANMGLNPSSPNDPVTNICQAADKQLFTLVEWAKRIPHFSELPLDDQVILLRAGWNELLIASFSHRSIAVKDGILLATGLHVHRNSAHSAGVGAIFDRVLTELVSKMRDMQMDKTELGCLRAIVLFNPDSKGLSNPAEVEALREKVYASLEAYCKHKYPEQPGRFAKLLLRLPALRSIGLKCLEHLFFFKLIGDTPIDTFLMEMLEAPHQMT
THRA (gene 7067), sequence (P10827 whole entry, looked up, the tested form may be a part): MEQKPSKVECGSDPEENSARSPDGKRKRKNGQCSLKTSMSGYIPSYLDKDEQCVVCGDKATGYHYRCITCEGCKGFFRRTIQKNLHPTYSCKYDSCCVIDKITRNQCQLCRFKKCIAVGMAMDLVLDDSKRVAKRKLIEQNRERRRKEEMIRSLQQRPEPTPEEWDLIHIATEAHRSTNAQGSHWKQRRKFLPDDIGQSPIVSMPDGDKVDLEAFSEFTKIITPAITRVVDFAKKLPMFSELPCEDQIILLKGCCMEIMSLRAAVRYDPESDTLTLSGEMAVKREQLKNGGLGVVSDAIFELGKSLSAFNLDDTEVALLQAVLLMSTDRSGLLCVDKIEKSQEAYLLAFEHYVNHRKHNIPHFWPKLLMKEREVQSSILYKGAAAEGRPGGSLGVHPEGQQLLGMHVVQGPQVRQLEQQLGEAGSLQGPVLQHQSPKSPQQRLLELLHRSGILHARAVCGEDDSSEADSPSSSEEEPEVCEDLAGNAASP
Thyroid hormone receptor alpha (Rattus norvegicus) + Thyroid hormone receptor beta (Rattus norvegicus), sequence (P63059 whole entry, looked up): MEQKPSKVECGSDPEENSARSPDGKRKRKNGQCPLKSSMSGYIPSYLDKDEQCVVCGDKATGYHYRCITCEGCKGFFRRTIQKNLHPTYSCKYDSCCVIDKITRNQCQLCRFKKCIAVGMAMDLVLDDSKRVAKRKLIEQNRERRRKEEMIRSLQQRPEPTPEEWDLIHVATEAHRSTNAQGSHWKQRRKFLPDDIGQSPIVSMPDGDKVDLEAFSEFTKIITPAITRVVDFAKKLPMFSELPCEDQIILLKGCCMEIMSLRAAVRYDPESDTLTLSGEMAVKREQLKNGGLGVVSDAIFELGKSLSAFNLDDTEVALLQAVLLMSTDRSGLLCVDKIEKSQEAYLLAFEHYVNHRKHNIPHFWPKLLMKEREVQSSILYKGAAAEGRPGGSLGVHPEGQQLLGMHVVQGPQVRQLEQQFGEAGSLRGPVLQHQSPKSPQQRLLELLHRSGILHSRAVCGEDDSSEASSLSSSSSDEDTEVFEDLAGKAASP
Thyroid hormone receptor alpha (Rattus norvegicus) + Thyroid hormone receptor beta (Rattus norvegicus), sequence (P18113 whole entry, looked up): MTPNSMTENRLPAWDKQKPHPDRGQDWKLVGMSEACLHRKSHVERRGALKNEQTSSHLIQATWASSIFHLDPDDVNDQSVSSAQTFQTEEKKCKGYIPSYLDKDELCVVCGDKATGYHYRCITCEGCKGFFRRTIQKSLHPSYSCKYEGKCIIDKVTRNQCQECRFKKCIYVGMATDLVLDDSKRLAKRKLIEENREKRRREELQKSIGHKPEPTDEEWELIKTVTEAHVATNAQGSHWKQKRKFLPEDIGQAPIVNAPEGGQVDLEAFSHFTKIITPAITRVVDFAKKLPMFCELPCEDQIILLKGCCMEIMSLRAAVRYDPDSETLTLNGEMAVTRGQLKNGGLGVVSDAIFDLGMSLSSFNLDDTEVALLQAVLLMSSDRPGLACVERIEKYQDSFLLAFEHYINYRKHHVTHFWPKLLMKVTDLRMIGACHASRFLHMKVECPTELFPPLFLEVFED

N#CCCSCCC#N
inactive: [1] | [2] | [3] | [4] | [5] | [6] | [7]

CN[C@H]1C[C@@H](N)[C@H](O)[C@@H](O[C@@H]2O[C@H](CO)[C@H](O)[C@@H]3OC4(O[C@H]23)O[C@H](C(N)CO)[C@H](O)[C@H](O)C4O)[C@@H]1O (some centres undefined)
inactive: [1] | [2] | [3] | [4] | [5] | [7]

Nc1ccccc1C(=O)OCC=Cc1ccccc1
inactive: [2] | [3] | [4] | [5] | [6] | [7]
active: [1] 66.3 µM

CNC(=O)ON=C(CSC)C(C)(C)C
not listed: [7] | PGR (gene 5241) [18] | PGR (gene 5241) [19] | [20] | [21] | PGR (gene 5241) [22] | [23]
inactive: all other assays above

COc1ccc2c(c1OC)CN1CCc3cc4c(cc3C1C2)OCO4 (centres undefined)
active: PGR (gene 5241) [19] 5.55 µM | PGR (gene 5241) [22] 11.5 µM
inactive: [1] | [2] | [3] | [4] | [5] | PGR (gene 5241) [18] | [20] | [21] | [23]

O=NN1CCNCC1
inactive: [1] | [2] | [3] | [4] | [5] | [8] | [7]

Cc1ccccc1-n1c(C)nc2ccccc2c1=O
inactive: [1] | [2] | [3] | [4] | [5] | [6] | [7]

CC(C)CC(C)N (centres undefined)
inactive: [1] | [2] | [3] | [4] | [5] | [6] | [7]

CCNC1(c2cccs2)CCCCC1=O (centres undefined)
inactive: [1] | [2] | [3] | [4] | [6]

O=C/C=C/c1ccco1
inactive: [1] | [2] | [3] | [4] | [5] | [8] | [7]

CCC1(c2cnc[nH]2)Cc2ccccc2C1
inactive: [1] | [2] | [3] | [4] | [5] | [8] | [7]

C=CC1CC=CCC1 (centres undefined)
inactive: [1] | [2] | [3] | [4] | [6]

C[C@]12CCC(=O)C[C@@H]1CC[C@@H]1[C@@H]2CC[C@@]2(C)[C@H]1CC[C@]2(C)O
inactive: [1] | [2] | [3] | [4] | [5] | [7]
